# About 2,000 (36%) of roughly 5,500 compounds were called active. About 18% were inconclusive and are not listed. This is one part of the list. Values without a mark were called inactive. Cut-off read from the data, not from the text of the source: active = normalized growth mostly below about 0.91 (no sharp cut-off); inconclusive = no clear call, values can overlap the other calls; inactive = mostly above about 0.92.
# Test: chemical genetic growth profiling, strain panel (AID 1159580);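 note: tested at 20 µM; growth read once vehicle control cultures reached saturation at 30 °C; 1 = growth at the plate median or of vehicle wells; lower values mean less growth of the strain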
# Settings: S. cerevisiae deletion strains, growth OD
structure (smiles),measurement,setting,value
CC(C)(C)c1ccc(C(=O)Nc2ccc(C(F)(F)F)cc2)s1,normalized growth,"locus YAR019C, strain CDC15, active compounds read low",0.985
same,normalized growth,"locus YBL105C, strain PKC1, active compounds read low",0.991
same,normalized growth,"locus YBR135W, strain CKS1, active compounds read low",0.994
same,normalized growth,"locus YBR136W, strain MEC1, active compounds read low",0.972
same,normalized growth,"locus YBR160W, strain CDC28, active compounds read low",0.984
same,normalized growth,"locus YDL017W, strain CDC7, active compounds read low",0.997
same,normalized growth,"locus YDL028C, strain MPS1, active compounds read low",0.967
same,normalized growth,"locus YDL101C, strain DUN1, active compounds read low",1.01
same,normalized growth,"locus YDL108W, strain KIN28, active compounds read low",0.972
same,normalized growth,"locus YDL132W, strain cdc53, active compounds read low",0.988
same,normalized growth,"locus YDL214C, strain PRR2, active compounds read low",0.952
same,normalized growth,"locus YDR052C, strain DBF4, active compounds read low",0.996
same,normalized growth,"locus YDR054C, strain cdc34, active compounds read low",0.989
same,normalized growth,"locus YDR226W, strain ADK1, active compounds read low",0.976
same,normalized growth,"locus YDR477W, strain SNF1, active compounds read low",0.952
same,normalized growth,"locus YER123W, strain YCK3, active compounds read low",0.968
same,normalized growth,"locus YER133W, strain GLC7, active compounds read low",0.977
same,normalized growth,"locus YFL009W, strain cdc4, active compounds read low",0.976
same,normalized growth,"locus YFL029C, strain CAK1, active compounds read low",0.987
same,normalized growth,"locus YFR003C, strain YPI1, active compounds read low",0.999
same,normalized growth,"locus YFR019W, strain FAB1, active compounds read low",0.972
same,normalized growth,"locus YFR028C, strain CDC14, active compounds read low",0.985
same,normalized growth,"locus YGR040W, strain KSS1, active compounds read low",0.954
same,normalized growth,"locus YGR052W, strain FMP48, active compounds read low",1
same,normalized growth,"locus YGR092W, strain DBF2, active compounds read low",0.966
same,normalized growth,"locus YHR030C, strain SLT2, active compounds read low",0.821 (active)
same,normalized growth,"locus YHR079C, strain IRE1, active compounds read low",0.963
same,normalized growth,"locus YHR082C, strain KSP1, active compounds read low",0.991
same,normalized growth,"locus YHR205W, strain SCH9, active compounds read low",0.92
same,normalized growth,"locus YIL147C, strain SLN1, active compounds read low",0.989
same,normalized growth,"locus YJL095W, strain BCK1, active compounds read low",0.957
same,normalized growth,"locus YJL128C, strain PBS2, active compounds read low",0.943
same,normalized growth,"locus YJL157C, strain FAR1, active compounds read low",0.976
same,normalized growth,"locus YJR016C, strain ILV3, active compounds read low",0.996
same,normalized growth,"locus YJR066W, strain TOR1 (second series), active compounds read low",0.967
same,normalized growth,"locus YJR066W, strain TOR1, active compounds read low",0.929
same,normalized growth,"locus YKL048C, strain ELM1, active compounds read low",0.988
same,normalized growth,"locus YKL067W, strain YNK1, active compounds read low",0.944
same,normalized growth,"locus YKL101W, strain HSL1, active compounds read low",0.935
same,normalized growth,"locus YKL193C, strain SDS22, active compounds read low",0.986
same,normalized growth,"locus YKL203C, strain TOR2, active compounds read low",1.05
same,normalized growth,"locus YLR113W, strain HOG1, active compounds read low",0.863
same,normalized growth,"locus YLR133W, strain CKI1, active compounds read low",0.971
same,normalized growth,"locus YLR403W, strain SFP1, active compounds read low",0.974
same,normalized growth,"locus YML070W, strain DAK1, active compounds read low",0.944
same,normalized growth,"locus YMR001C, strain CDC5, active compounds read low",0.995
same,normalized growth,"locus YMR205C, strain PFK2 (second series), active compounds read low",0.975
same,normalized growth,"locus YMR277W, strain FCP1, active compounds read low",0.966
same,normalized growth,"locus YNL006W, strain LST8, active compounds read low",0.981
same,normalized growth,"locus YNL020C, strain ARK1, active compounds read low",0.973
same,normalized growth,"locus YNL161W, strain CBK1, active compounds read low",0.985
same,normalized growth,"locus YNL183C, strain NPR1, active compounds read low",1.01
same,normalized growth,"locus YNL207W, strain RIO2, active compounds read low",0.991
same,normalized growth,"locus YNL222W, strain SSU72, active compounds read low",0.988
same,normalized growth,"locus YNL307C, strain MCK1 (second series), active compounds read low",0.99
same,normalized growth,"locus YOL078W, strain AVO1, active compounds read low",0.989
same,normalized growth,"locus YOL136C, strain PFK27, active compounds read low",0.939
same,normalized growth,"locus YOR061W, strain CKA2, active compounds read low",1
same,normalized growth,"locus YOR119C, strain RIO1, active compounds read low",0.993
same,normalized growth,"locus YOR231W, strain MKK1, active compounds read low",0.925
same,normalized growth,"locus YOR329C, strain SCD5, active compounds read low",0.999
same,normalized growth,"locus YPL031C, strain PHO85, active compounds read low",0.977
same,normalized growth,"locus YPL153C, strain RAD53, active compounds read low",0.951
same,normalized growth,"locus YPL204W, strain HRR25, active compounds read low",0.951
same,normalized growth,"locus YPL209C, strain IPL1, active compounds read low",0.991
same,normalized growth,"locus YPL256C, strain CLN2, active compounds read low",0.899
same,normalized growth,"locus YPR025C, strain CCL1, active compounds read low",1
same,normalized growth,"locus YPR106W, strain ISR1, active compounds read low",0.98
same,normalized growth,"locus YPR111W, strain DBF20, active compounds read low",0.955
same,normalized growth,"strain NNK1, active compounds read low",0.98
same,normalized growth,"strain TSCII, active compounds read low",0.983
